Compound activity as filed in PubChem.
Rows were chosen to be rich in hits. Some 2.9% of all compounds tested hit in one or more screens of this group.
KDM5B inh: inhibitors of human KDM5B histone demethylase; Q9UGL1; KDM5B demethylase, FDH-coupled NADH fluorescence (FDH is formaldehyde dehydrogenase); Potency, µM (top dose mostly 57.7 µM), usual class: inhibitors; 2.6% of 220,000 active; AID 1347165; also: potency is read from the fitted curve at half-maximal effect; 0% is about no effect; nearly all actives have a fitted effect of over 70% in size
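Inhibition is measured as reduced NADH fluorescence generation from FDH coupling to formaldehyde release. Truncated KDM5BΔAP at 200 nM final acts on H3K4me3 peptide (12.5 µM in substrate mix) in pH 7.5 HEPES buffer with Tween-20, 30 min, room temperature.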
IP6K1 inh: IP6K1 kinase inhibition. Q92551. 0.81% of 140,000 active. activity change, % (series mostly up to about 58 µM). IP6K1 kinase, ADP-Glo luminescence, 2 h; stronger effect = lower value; in the data active = activity change below about -25%; also: % is scaled to controls: 0 for no effect and ±100 for the full control effect
Target sequence (Q92551 whole entry, looked up): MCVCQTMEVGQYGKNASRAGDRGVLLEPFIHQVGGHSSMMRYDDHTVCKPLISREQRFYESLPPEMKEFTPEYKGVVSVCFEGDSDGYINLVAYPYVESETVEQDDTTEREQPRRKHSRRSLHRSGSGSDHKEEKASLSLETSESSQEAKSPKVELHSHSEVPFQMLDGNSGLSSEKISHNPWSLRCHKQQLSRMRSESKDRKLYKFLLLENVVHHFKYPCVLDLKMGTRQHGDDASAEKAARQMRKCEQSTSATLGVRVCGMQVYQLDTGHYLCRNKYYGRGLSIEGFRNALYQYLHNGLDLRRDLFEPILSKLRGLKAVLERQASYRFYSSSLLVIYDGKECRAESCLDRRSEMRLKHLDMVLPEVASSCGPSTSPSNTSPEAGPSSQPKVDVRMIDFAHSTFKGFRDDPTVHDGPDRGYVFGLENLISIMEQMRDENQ
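ADP-Glo luminescence measures ADP made by human IP6K1 during a 2 h RT reaction with ATP/IP6 (mix at 1.3 mM/130 uM); top library doses 57.5 and 19.1 uM final.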
SNCA viab count: counter-screen for SNCA expression inhibitors: cell viability. HEK-293-SNCA-luc viability, GF-AFC fluorescence, 24 h. Potency, µM (series often up to 57.1 µM), without a hit: at the highest dose activity change, negative = cytotoxicity, actives largely listed as cytotoxic. AID 1671193. 0.12% of 150,000 active;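 also: potency is read from the fitted curve at half-maximal effect; 0% = DMSO-treated cells and -100% = medium-only wells without cells; nearly all actives have a fitted effect of over 30% in size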
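Cytotoxicity counterscreen: after 24 h compound treatment of genome-edited SNCA-luciferase HEK-293 cells, live-cell protease substrate GF-AFC read by fluorescence after 30 min; activity scaled between DMSO (0%) and medium-only (-100%), curves Hill-fitted.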
SNCA expr inhib: SNCA gene expression inhibition. 0.17% of 140,000 active. Potency, µM (series often up to 57.2 µM), without a hit: at the highest dose activity change, negative = inhibition, actives largely listed as inhibitors. HEK-293 SNCA-luciferase knock-in, luminescence, 24 h. AID 1671194;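 also: potency is read from the fitted curve at half-maximal effect; plate controls were DMSO cells for no effect and cell-free wells for full effect; nearly all actives have a fitted effect of over 45% in size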
An asterisk follows results filed as active; i = inactive; ? = inconclusive; · = no result given; [ ] = another dose, or the depositor's remark. Unless noted, calls follow the shape of the dose curve; as a rule, active = well fitted curve in the direction sought with a large enough effect; inconclusive = small, poorly fitted or top-dose-only effect, or another doubt; inactive = no such curve, though single readings can be large; an effect the other way counts as inactive or inconclusive.

SMILES | KDM5B inh | IP6K1 inh | SNCA viab count | SNCA expr inhib
CN1c2ncccc2CN(Cc2ccccc2)CC[C@H]1CO | 32µM* | -13 | -2%[87.6 µM] | 13%[87.6 µM]
COCC(=O)NC[C@H]1C[C@@H]2CCN1C[C@@H]2c1cc(-c2ccccc2OC)nc(C)n1 | 35µM* | 4 | -3%[87.6 µM] | 16%[87.6 µM]
COc1cc2c(cc1Oc1cccc(N(C)C)c1)NC(=O)C21CCN(c2ncc(F)cn2)CC1 | 32µM* | -23 | -7% | -10%
COc1cc2c(cc1OC1CCCC1)NC(=O)C21CCN(c2ncc(C(C)C)cn2)CC1 | 35µM* | -23 | -6%[87.6 µM] | ?
O=C(c1ccccc1)N1C[C@@H]2C[C@H](C1)c1ccc(-c3cccc(C(F)(F)F)c3)c(=O)n1C2 | 25µM* | 10 | 0% | -5%
C#C[C@H]1CN2CC[C@H]1C[C@@H]2COC(=O)Nc1ccc(OC(F)(F)F)cc1 | i | -9 | -7%[87.6 µM] | -7%[87.6 µM]
O=C(N1CCCCC1Cc1ccccc1)n1cc(-c2ccc(-c3ccccc3)cc2)nn1 (configuration not stated) | · | 11 | 1% | ·
COc1cc2c(cc1CCc1ccccc1)N([S+](=O)([O-])c1ccc3c(c1)CCO3)CC21CCN(C(C)=O)CC1 | 28µM* | -4 | -9% | ?
COc1ccccc1NC(=O)N1C[C@@H]2C[C@H](C1)c1ccc(-c3ccccc3C)c(=O)n1C2 | ? | 16 | -15%[87.6 µM] | 11%[87.6 µM]
Cn1nc(-c2ccc3ccccc3c2)cc1[C@H]1CN2CC[C@H]1C[C@@H]2CNC(=O)NCc1ccccc1 | ? | -10 | ? | ?
COc1cc(C(=O)N2CC[C@@H](O)[C@@H](N)C2)cc2nc(-c3cc4ccccc4n3CC3CC3)n(C)c12 | · | · | -26% | -3%
Cc1ccc2c(n1)N(C)[C@H](CO)CCN(C1COC1)C2 | 32µM* | -5 | 5%[87.6 µM] | -1%[87.6 µM]
Cc1ccc(C(=O)NC[C@H]2C[C@@H]3CCN2C[C@@H]3c2cc(-c3cccs3)nc(C)n2)cc1 | 35µM* | 19 | ? | ?
C=C1[C@@H](C)[C@H]2[C@H](Cc3ccccc3)NC(=O)[C@]23OC(=O)/C=C/C(=O)CCC[C@@H](C)C/C=C/[C@H]3[C@@H]1O | · | -11 | 12µM* | ·
COC1CC(OC2CCC3(C=O)C(CCC4C3CCC3(C)C(C5=CC(=O)OC5)CCC43O)C2)OC(C)C1OC1OC(CO)C(O)C(O)C1O (configuration not stated) | · | 22 | -12%[23.9 µM] | ·
Cc1noc(C)c1COc1ccc(CC(=O)N2CCN(CC(=O)N3CCCCC3)CC2)cc1 | i | · | · | ·
COc1ccc(-c2cc([C@H]3CN4CC[C@H]3C[C@@H]4CNC(=O)C3CCC3)nc(C)n2)cc1OC | 32µM* | 68 | -5% | -14%
Cc1nc(-c2ccccc2Br)cc([C@H]2CN3CC[C@H]2C[C@@H]3CNC(=O)Nc2ccccc2)n1 | ? | -9 | -20% | 8%
CCCNC(=O)OC[C@H]1C[C@@H]2CCN1C[C@@H]2c1cc(-c2ccccc2OC)nc(C)n1 | 35µM* | 4 | 0%[87.6 µM] | -19%[87.6 µM]
CC(=O)OC12C(O)C(C)C3(O)C4C=C(C)C(=O)C4CC(CO)=CC3C1C2(C)C (configuration not stated) | · | 4 | -1%[23.9 µM] | ·
CN(C)Cc1ccccc1-c1ccc2n(c1=O)C[C@H]1C[C@@H]2CN(C(=O)c2ccco2)C1 | 32µM* | 1 | 5%[87.6 µM] | -11%[87.6 µM]
C[C@@]1(C(=O)O)CC[C@]2(C)CC[C@]3(C)C4=CC(=O)c5cc(O)c(O)cc5[C@]4(C)CC[C@@]3(C)[C@@H]2C1 | · | -11 | 3%[23.9 µM] | ·
CCOC(=O)[C@H]1CN(C(=O)c2ccc(Cl)cc2)[C@]2(C)C(=O)N(CCOC)c3ccccc3[C@H]12 | · | 1 | · | ·
Cc1nc(-c2ccccc2Br)cc([C@H]2CN3CC[C@H]2C[C@@H]3CNC(=O)CSCC(=O)O)n1 | 25µM* | 17 | 0% | 5%
COCC1CN(C2CCC2)CC12CCN(Cc1cccnc1)CC2 (configuration not stated) | 28µM* | 7 | -2% | -13%
SMILES | KDM5B inh | IP6K1 inh | SNCA viab count | SNCA expr inhib
Cc1ccccc1-c1ccc2n(c1=O)C[C@H]1C[C@@H]2CN(C(=O)c2ccc(F)cc2)C1 | 35µM* | 1 | -5%[87.6 µM] | 5%[87.6 µM]
CC[C@H]1CN2CC[C@H]1C[C@@H]2CNC(=O)Nc1ccc(Oc2ccccc2)cc1 | ? | -3 | -26%[87.6 µM] | ?
COc1cccn(CC(=O)N2CCN(C)C3(CCNCC3)C2)c1=O | 13µM* | 7 | 2% | -12%
COc1ccccc1-c1cc([C@H]2CN3CC[C@H]2C[C@@H]3COC(=O)Nc2ccccc2)nc(C)n1 | ? | 9 | 5% | 5%
C=CC(C)(C)c1[nH]c2cccc3c2c1C[C@@H]1[C@@H]3[C@@H](OC(C)=O)[C@H](C)CN1C | · | -3 | 3% | ·
COc1cc2c(cc1OCc1ccncc1)NC(=O)C21CCN(Cc2ccccc2)CC1 | i | -22 | -11%[87.6 µM] | -19%[87.6 µM]
CSc1cccc(NC(=O)NC[C@H]2C[C@@H]3CCN2C[C@@H]3CN2CCC(Cc3ccccc3)CC2)c1 | i | -10 | 0% | -1%
O=C(c1ccccc1)N1C[C@@H]2C[C@H](C1)c1ccc(-c3ccc(Cl)cc3)c(=O)n1C2 | i | -4 | -18%[87.6 µM] | 29%[87.6 µM]
COc1cc2c(cc1OCc1ccccc1)N([S+](=O)([O-])c1cccc3cccnc13)CC21CCN(C)CC1 | i | -6 | ? | ?
COc1ccccc1-c1cc([C@H]2CN3CC[C@H]2C[C@@H]3CNC(=O)CCC(=O)O)nc(C)n1 | 32µM* | 8 | 4% | -8%
CC(=O)Nc1ccc(S(=O)(=O)NC[C@H]2C[C@@H]3CCN2C[C@@H]3c2cc(-c3ccco3)nc(C)n2)cc1 | 32µM* | 2 | 3% | -3%
CCOC(=O)[C@H]1CN(C(=O)c2ccc(OC)cc2)[C@]2(C)C(=O)N(CC3CC3)c3ccccc3[C@H]12 | · | 16 | -2%[23.9 µM] | 10%[25.6 µM]
C#CCN1C(=O)[C@@H]2[C@H](c3ccccc31)[C@@H](C(=O)OCC)[C@@H](c1ccccc1)N2C(=O)C(=O)OCC | · | -2 | · | ·
Cc1nc(-c2ccco2)cc([C@H]2CN3CC[C@H]2C[C@@H]3CNC(=O)Cc2cccs2)n1 | 18µM* | 7 | 0%[87.6 µM] | 20%[87.6 µM]
CCc1cnc(N2CCC3(CC2)C(=O)Nc2cc(OC4CCCC4)c(OC)cc23)nc1 | 35µM* | -22 | 8%[87.6 µM] | -19%[87.6 µM]
COc1ccccc1-c1cc([C@H]2CN3CC[C@H]2C[C@@H]3COC(=O)NC(C)C)nc(C)n1 | 40µM* | 4 | 0%[87.6 µM] | ?
C[C@]12CC[C@H](O)C[C@@H]1CC[C@@H]1[C@@H]2CC[C@]2(C)[C@@H](C3=CC(=O)OC3)CC[C@]12O | · | 6 | -37% | ·
Cc1ccc2c(n1)N(C)[C@H](CO)CCN(Cc1ccco1)C2 | ? | -4 | 4%[87.6 µM] | -3%[87.6 µM]
Cc1ncc2c(c1CNCC1(O)CNCCOC1)CCNC2 (configuration not stated) | 28µM* | 12 | -7% | ?
Cc1ccccc1-c1cnc2[nH]cc(CC(=O)N3CCN(C)CC3)c2c1 | 32µM* | -12 | 1%[87.6 µM] | -20%[87.6 µM]
